# PubChem BioAssay (NCI)
# About 83,000 compounds went through this panel and 20% of them were active in at least one assay; those are over-represented in the sample as a whole.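 Method: cells in 96-well plates; compound added at one concentration; 48 h incubation; percent growth measured; values under 10 scored active.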 A number with no mark means an inactive call. Activity calls are given as the source filed them.
# Tests used:
# Test in all cases: NCI-60 one-dose screen, 48 h (100 = growth as untreated, 0 = no growth, -100 = all killed)
# Conditions in all cases: 10 µM unless noted
# [1] = system: T-47D breast
# [2] = system: BT-549 breast
# [3] = system: MDA-MB-435 melanoma
# [4] = system: SW-620 colon
# [5] = system: MCF7 breast
# [6] = system: HCT-116 colon
# [7] = system: HCC-2998 colon
# [8] = system: KM12 colon
SMILES,growth [1],growth [2],growth [3],growth [4],growth [5],growth [6],growth [7],growth [8]
O=C(Nc1ncc(Cc2cccc(C(F)(F)F)c2)s1)c1ccc(-n2cnnn2)cc1,44.7%,67.6%,24%,53.4%,28.7%,42.4%,48.9%,28.8%
C=CCNC(=O)Cc1c(-c2ccc(OC)cc2)oc2c(OC)c3c(c(OC)c12)OCO3,101%,100%,103%,103%,83.9%,92.8%,116%,96.2%
COc1ccc(/C=C(\C#N)c2cc3ccccc3[nH]2)cc1,28.3%,40.9%,-32.6% (active),9.82% (active),13.3%,12.5%,39%,20.4%
CCN1C(=O)N(c2ccccc2)C2NC(=S)N(/N=C/C=C/c3ccccc3)C21 (stereo not given),38.2%,-8.95% (active),-35.1% (active),26.5%,3.24% (active),2.69% (active),17.6%,21%
C/C(=C(\c1ccc(OCCN2CCOCC2)cc1)c1ccc(OC(=O)C2CCCCC2)cc1)c1ccc(Cl)cc1,66.5%,91.3%,94.4%,96.6%,79.8%,78.7%,94.2%,98.8%
O=[N+]([O-])c1cc(C(F)(F)F)ccc1Sc1ccc(C(F)(F)F)cc1[N+](=O)[O-],70%,79.3%,21.3%,20.6%,67.7%,10.7%,99.4%,65.8%
Cc1ccc(C(=O)Nc2ccc(CN3CCN(C)CC3)c(C(F)(F)F)c2)cc1C#Cc1cnc(N)cc1C#N,-4.9% (active),13.9%,-90.7% (active),-81.2% (active),-75.5% (active),-87% (active),-77.3% (active),-69.8% (active)
C=C(C)[C@@H]1CC[C@]2(C(=O)N3CCN(C)CC3)CC[C@]3(C)[C@H](CC[C@@H]4[C@@]5(C)CC(CCCNC(C)=O)(CCCNC(C)=O)[C@H](OC(C)=O)C(C)(C)[C@@H]5CC[C@]43C)[C@@H]12,89.9%,104%,94.4%,99.2%,89.1%,90.7%,106%,107%
CCCn1nc(C(=O)N2CCCCC2)c2c1CCC(N1CCC(c3ccncc3)CC1)C2 (stereo not given),99.5%,79.5%,102%,104%,99.6%,99.4%,109%,103%
COc1ccc(/C=N\Nc2nc(SCC(C)C)nc(-c3ccc(OC)cc3)c2C#N)cc1,16.2%,110%,68.5%,51%,59.3%,2.29% (active),64.2%,62.6%
CCCCC1COc2cccc3c2N1C=C/C3=C\C(=O)N(C)c1cccc(Cl)c1 (stereo not given),88.7%,107%,101%,102%,104%,91.2%,111%,105%
Cc1ccc(S(=O)(=O)OC[C@@]2(C)CC[C@]3(C)CC[C@]4(C)C(=C3C2)C=C[C@@H]2[C@@]3(C)CCCNC(C)(C)[C@@H]3CC[C@]24C)cc1,-57.7% (active),83.6%,-38.2% (active),-85.8% (active),-4.17% (active),-91.4% (active),-29% (active),-75.8% (active)
CS(=O)(=O)Nc1cc(-c2ccc3ncnc(Nc4ccc(F)c(Cl)c4)c3c2)cnc1Cl,-7.45% (active),-21.7% (active),9.94% (active),13.8%,5.44% (active),1.28% (active),16.1%,7.66% (active)
O=C(CN1C(=O)S/C(=C\C(Cl)=C\c2ccccc2)C1=O)NCCCn1ccnc1,21.3%,43.8%,20.2%,3.27% (active),15%,-57.2% (active),73.5%,33.9%
Cc1ccc(-c2nc3nc(-c4ccc(Br)cc4)nc(N4CCCNCC4)c3o2)cc1,-8.11% (active),99.5%,7.5% (active),-72.4% (active),-75.8% (active),-79.8% (active),-80.7% (active),-90.9% (active)
